Compounds with a hit are over-represented: about 2.7% of the library has one in this group of screens.
Env fusion inh – HIV envelope-mediated fusion inhibition; HeLa-JRFL Env/CEM21 cell fusion, luciferase; inhibition, % at 12.3 µM; 1.1% of 360,000 active; AID 651610;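 active means mean replicate inhibition score of at least 50 and every replicate individually at or above 50; inconclusive means only one of the two criteria met; inactive means mean below 50 and not all replicates reaching 50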;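 further: 0% = plate neutral controls and 100% = maraviroc near 300 nM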
Wnt bcat act – activators of Wnt/beta-catenin signaling | Wnt/beta-catenin reporter cell assay, activator, plate reader | activation, % at 9.35 µM | 1.2% of 300,000 active | AID 743398; in the data active means activation above about 30%, passing the limit was not always enough; inconclusive means no clear call, values can overlap the other calls;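 further: 0% = neutral control wells and 100% = positive control wells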
MITF act – MITF TRPM1 promoter activation in melanoma cells; SK-MEL-5 TRPM1-promoter luciferase, 24 h; % of positive control, neutral wells = 0; activation, % at 12.5 µM; 0.75% of 300,000 active;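 active means mean activation of at least 80% with every replicate also reaching 80%; inconclusive means mean reaches 80% but some replicate falls short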;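 further: 0% = neutral control wells and 100% = parthenolide positive control wells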
INS-1E GSIS act – GLuc luminescence reporter in INS-1E cells, primary screen for activators of glucose-dependent secretion of insulin; INS-1E GLuc reporter insulin secretion, 2-3 h; activation, % at 16.6 µM; 0.61% of 370,000 active; AID 743287;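 active means lowest replicate activation of at least 40%, so every replicate reaches that level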;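 further: 0% = median of neutral control wells and 100% = median of IBMX positive control wells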
F508del corr – CFTR F508del correction in bronchial cells | CFBE cells, YFP halide quenching; stimulated with forskolin plus potentiator P3; % fluorescence drop versus neutral controls | activity (quench increase), % at 7.58 µM | 0.36% of 350,000 active;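 active means mean added fluorescence quench of at least 8% versus neutral control, with both replicates also reaching 8%; inconclusive means only one of the mean or replicate conditions met; inactive means mean below 8% and not both replicates reaching 8%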;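 further: cells transiently co-express mutant CFTR-F508del with the halide-sensitive YFP; corrector assay measuring rescue of mutant channel to the surface after 24 h compound exposure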
Numbers without * were called inactive; ? = inconclusive; . = not tested or not shown; [ ] = remark or other dose.

SMILES	Env fusion inh	Wnt bcat act	MITF act	INS-1E GSIS act	F508del corr
CCc1nnc(NS(=O)(=O)c2ccc(N)cc2)s1	29	79*	10	-12	3
c1ccc2c(c1)N1CCCN=C1N2CCN1CCCCC1	-8	-1	-5	0	8.9*
O=C(c1cccs1)N(Cc1cccc(F)c1)C1CCS(=O)(=O)C1 (stereo unspecified)	1	1	-3	46*	-1
Cc1cccc(COc2ccccc2C(=O)NC2CCC(O)CC2)c1 (stereo unspecified)	10	-3	1	31	8.2*
Cc1nc(-c2ccc(NC(=O)c3ccccc3Br)cc2)cs1	-104	65*	?	-4	.
COc1ccc(CCNC(=O)CSC(=O)c2ccccc2)cc1OC	-12	-2	5	46*	.
O=C(Nc1ccc2c(c1)OCO2)N[C@H]1CC[C@H](CCNC(=O)C2CCCCC2)O[C@@H]1CO	-11[16.7 µM]	.	.	9	1
CC(C)c1c(C(=O)N/N=C/c2c[nH]c3ccccc23)nnn1-c1nonc1N	-1	-1	-15	-15	1
COc1cccc(N(C(=O)CCl)C(C(=O)NCCc2ccccc2)c2cccs2)c1 (stereo unspecified)	65*	-3	-89	44	.
COc1cc(C(=O)N=c2sc3ccccc3n2C)cc(OC)c1OC	-3	2	18	26	0
CC1=C([N+](=O)[O-])C(c2cccc(Br)c2)C2=C(N1)c1ccccc1C2=O (stereo unspecified)	138*	-32	.	.	.
COc1ccccc1CN(C)C(=O)CN1CCN(C(=O)c2cccs2)CC1	68*	1	2	14	0
CO[C@H]1CN(C)C(=O)c2ccc(NS(=O)(=O)CC(F)(F)F)cc2OC[C@@H](C)N(C(=O)c2ccc3c(c2)OCO3)C[C@@H]1C	-8[16.7 µM]	.	.	-2	-1
NC1=NC(=O)/C(=C/C=C/c2cccs2)S1	-34	36*	38	9	-3
C[C@H]1CN([C@@H](C)CO)C(=O)c2cccc(NC(=O)c3nc4ccccc4s3)c2O[C@H]1CN(C)Cc1ccc(Oc2ccccc2)cc1	-27[16.7 µM]	.	.	-25	1
C[C@H](CO)N1C[C@H](C)[C@H](CN(C)C(=O)Nc2ccccc2)Oc2ccc(NC(=O)Nc3ccccc3)cc2CC1=O	-9[16.7 µM]	.	.	-12	3
CCN=C1NC(c2ccc(F)cc2)C(C(=O)OC)=C(C)N1Cc1cccc(C(F)(F)F)c1 (stereo unspecified)	30	7	.	19	3
Cc1cc(C)c(NC(=S)NC(=O)c2ccccc2)cc1C	-27	34*	.	.	0
COc1ccc(NC(=O)Nc2ccc3c(c2)CC(=O)N([C@H](C)CO)C[C@@H](C)[C@H](CN(C)C(=O)Nc2ccc4c(c2)OCO4)O3)cc1	19[16.7 µM]	.	.	10	0
CCS(=O)(=O)N1CC2(CN(CC3CCOCC3)[C@H](CO)c3c2c2ccc(OC)cc2n3C)C1	.	.	.	0	-2
O=C(NC(=S)Nc1ccccc1Br)C1CC1	-112	2	5	16	0
COc1ccc(C2=Nn3c(nnc3-c3ccccc3F)SC2)cc1OC1CCOC1 (stereo unspecified)	-40	1	-24	45*	11*
O=C(c1ccco1)N(Cc1ccc(Cl)cc1)C1CCS(=O)(=O)C1 (stereo unspecified)	-7	-1	0	42*	1
C/C=C/c1ccc2c(c1)O[C@H](CN(C)C(=O)c1ccncc1)[C@H](C)CN([C@@H](C)CO)S2(=O)=O	-1[16.7 µM]	.	.	8	2
C[C@H](CO)N1C[C@H](C)[C@@H](CN(C)Cc2ccc(-c3ccccc3)cc2)Oc2ccc(NC(=O)Nc3cccc4ccccc34)cc2CC1=O	.	.	.	2	.
SMILES	Env fusion inh	Wnt bcat act	MITF act	INS-1E GSIS act	F508del corr
CCOC(=O)c1ccc(-c2ccc(/C=N/NC(=O)c3cncc(Br)c3)o2)cc1	-35	29	.	-2	0
CO[C@@H]1CN(C)C(=O)c2ccc(NC(=O)C3CCC3)cc2OC[C@H](C)N(C)C[C@H]1C	.	.	.	13	0
O=C(Nc1ccc2oc(-c3cccnc3)nc2c1)c1ccc2c(c1)OCCO2	-13	4	1	43*	.
O=C(C[C@H]1CC[C@H]2[C@@H](COC[C@@H](O)CN2C(=O)c2ccccc2F)O1)NCc1ccc(-c2ccccc2)cc1	.	.	.	-6	-2
C[n+]1c2n(c3ccccc31)N=C(c1ccc(-c3ccccc3)cc1)CS2	66*	6	-80	-36	0
CC(C)S(=O)(=O)c1cnc(N2CCOCC2)nc1N	1	40*	.	7	-3
CC(C)CCOC(=O)C[N+](C)(C)CCOC1CC2CCC1(C)C2(C)C (stereo unspecified)	76*	-1	-5	-33	0
CCN(C[C@H]1N[C@@](Cc2ccccc2)(C(=O)OC)[C@H]2C(=O)N(C)C(=O)[C@@H]12)S(=O)(=O)c1ccc(OC(F)(F)F)cc1	-40	-4	7	.	3
O=C(Cc1ccccn1)NCC[C@H]1CC[C@@H](NC(=O)Nc2ccc(F)cc2)[C@@H](CO)O1	-9[16.7 µM]	.	.	12	1
Oc1ccccc1-c1n[nH]c(-c2ccccc2O)n1	0	4	8	-1	6
COc1ccc(NC(=O)Nc2cccc3c2O[C@@H](CN(C)Cc2ccc(Cl)c(Cl)c2)[C@@H](C)CN([C@@H](C)CO)C3=O)cc1	-116[16.7 µM]	.	.	-23	-1
O=c1c2ccccc2oc2c1ccc1ccccc12	.	.	90*	.	.
CCCC#Cc1ccc2c(c1)O[C@H](CN(C)Cc1ccccc1)[C@H](C)CN([C@@H](C)CO)S2(=O)=O	-3[16.7 µM]	.	.	15	2
Cc1cccc(CSc2nnnn2-c2ccccc2)c1	.	.	-3	-16	.
COc1ccc(CNC(=O)COC(=O)c2cc(C)nc3ccccc23)cc1	-8	-4	-5	46*	7
COc1ccc2cc(C#N)c(SCC(=O)Nc3nonc3C)nc2c1	-4	23	20	-6	-1
COc1ccc([N+](=O)[O-])cc1NC(=O)COC(=O)c1ccccc1C(=O)c1ccccc1	.	.	-11	-19	.
CCc1cc2ccccc2nc1SCC(=O)Nc1cc(C)on1	.	.	-8	.	.
C=CCN1C(=O)c2n[nH]c(COC)c2C1c1ccc(F)cc1 (stereo unspecified)	-3	1	.	65*	1
CC(=O)Nc1ccc2c(c1Br)Cc1ccccc1-2	-37	46*	68	8	-2
CC1=NN(c2nc(-c3ccc(Cl)cc3)cs2)C(=O)C1	13	.	14	.	.
O=C(C1CCC1)N1C[C@H]2[C@@H](c3ccccc31)[C@@H](CO)N2C(=O)c1ccccc1	.	.	.	-5	-3
CN1C(=O)c2cc(NC(=O)c3cccc(F)c3)ccc2OC[C@@H]2O[C@@H](CC(=O)NC3CCC3)CC[C@@H]21	12[16.7 µM]	.	.	-1	0
CN1CCN(c2ccc(NC(=O)c3ccc(Oc4ccccc4)cc3)cc2)CC1	23	0	29	50*	0
S=C(c1ccc(-c2ccccc2)cc1)N1CCOCC1	63*	2	.	4	-1
CC(C)NC(=O)N(C)C[C@@H]1Oc2ccc(NS(=O)(=O)c3cn(C)cn3)cc2C(=O)N([C@@H](C)CO)C[C@H]1C	5[16.7 µM]	.	.	-4	1
CCOC(=O)C1=CN(Cc2cccc(I)c2)S(=O)(=O)N(C)C1C (stereo unspecified)	-5	-5	25	-12	12*
C/C=C/c1ccc2c(c1)O[C@@H](CN(C)C(=O)Nc1ccc(F)cc1)[C@H](C)CN([C@H](C)CO)S2(=O)=O	-10[16.7 µM]	.	.	-40	6
COc1cccc(NC(=S)Nc2ccc(F)cc2)c1	-16	41*	-1	.	1
COc1ccc(N2Cc3ccc(OC)c(OC)c3C2=O)cc1	-49	-1	86*	-4	-3
